The record followed here is PubChem BioAssay AID485341 (National Center for Advancing Translational Sciences (NCATS), 2010).

Screen size: about 330,000 compounds; about 1,700 (0.52%) were called active. A call without a number means that no potency is given here. Calls come from the whole dose curve; as a rule, active = well fitted inhibition curve with a large enough effect; inconclusive = small, poorly fitted or top-dose-only effect; inactive = no such curve, though single readings can be large or run the other way. Only a selection was taken, and actives are over-represented in it overall.
Potency is the fitted concentration of half-maximal effect.

Chain of Beta-lactamase (Escherichia coli (strain K12)) (P00811 whole entry, looked up): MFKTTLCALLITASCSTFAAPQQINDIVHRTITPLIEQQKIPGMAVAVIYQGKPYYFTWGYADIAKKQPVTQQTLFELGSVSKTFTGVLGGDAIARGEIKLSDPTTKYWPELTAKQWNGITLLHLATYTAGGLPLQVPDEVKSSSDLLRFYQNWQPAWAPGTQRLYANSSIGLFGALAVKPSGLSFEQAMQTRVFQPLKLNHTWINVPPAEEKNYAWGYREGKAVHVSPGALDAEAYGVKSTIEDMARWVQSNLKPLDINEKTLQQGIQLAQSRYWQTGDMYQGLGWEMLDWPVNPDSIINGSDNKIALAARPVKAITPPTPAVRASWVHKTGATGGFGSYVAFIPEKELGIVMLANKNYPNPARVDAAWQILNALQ

The target in this experiment is Beta-lactamase (Escherichia coli (strain K12)) (UniProt P00811). As to the kind of experiment: qHTS Inhibitors of AmpC Beta-Lactamase (assay without detergent). Note: nearly all actives have a fitted effect of over 20% in size. Conditions: AmpC nitrocefin hydrolysis, absorbance 480 nm, 0.0001% Triton; series mostly up to 57.1 µM. How it is done:
NIH Molecular Libraries Probe Production Network [MLPCN] NIH Chemical Genomics Center [NCGC] Assay Provider: Professor Brian Shoichet, UCSF Assay Overview: This aggregation profiling approach exploits the sensitivity of aggregate formation to detergent. Inhibition of b-lactamase is measured in the presence and absence of 0.01% Triton X-100. This particular assay had the prescence of 0.01% Triton X-100. See Pubchem assay "Promiscuous and Specific Inhibitors of AmpC Beta-Lactamase (assay without detergent)" for related screen. Compounds that inhibit only in the absence of detergent are considered likely promiscuous aggregators. A screen of 1,030 compounds was performed in Brian Shoichet's lab in 96-well format. AmpC activity was measured by following the absorbance at 480 nm. Nitrocefin is a chromogenic substrate: while nitrocefin is yellow (lmax 390 nm), the product of its hydrolysis is red (lmax 486 nm, 17,000 M-1). AmpC beta lactamase was provided by Shoichet Lab, UCSF.
Buffer: 20 mM phosphate buffer, pH 7.0 Triton X-100: No Detergent screen: 0.0001%, Detergent screen: 0.01%. Reagents/Controls: Buffer in columns 3 and 4 as negative control (no enzyme). 5.3 nM AmpC in columns 1, 2, 5-48. Titration of UCSF compound 9 control (from 10 mM, then 1:2) pin-transferred to column 2. Column 1 is neutral (100% activity). Assay Steps: Six uL of reagents were dispensed to 1536-well Greiner black clear bottom plates. Compounds and controls (23 nL) were transferred via Kalypsys PinTool. The plates were incubated for 15 min at room temperature, and then 2 uL of 800 uM solution of nitrocefin was added to start the reaction. The plates were immediately transferred to and read every 20 seconds for 4 min on ViewLux (Perkin-Elmer) High-throughput CCD imager using 480 nm absorbance protocol. During dispense, reagent bottles were kept submerged into 4 deg C water bath. Keywords: NIH Roadmap, MLSCN, MLI, MLSMR, qHTS, NCGC, AmpC Beta-Lactamase, Aggregation
In general terms: In qHTS, concentration-response curves come from the screen itself.
Turning to `COc1ccc2[nH]c(C)c(CCN(Cc3cccs3)C(=S)Nc3ccccc3OC)c2c1`, the Potency is 0.501 µM (active).
To `CC(=O)N/C(=C/c1ccc(OC(F)F)cc1)C(=O)O` belongs “inactive”; to `CCN(CC)C(=O)C1CCC(C)(C(=O)O)C1(C)C` (stereo unspecified), “inactive”.
Regarding `Cn1c(=O)c2c(SCC(=O)N3CCOCC3)nc(C3CC3)nc2n(C)c1=O`, the Potency was 10 µM (active).
In the case of `O=S(=O)(c1cccc2nonc12)N1CCN(c2cccc(Cl)c2)CC1`, the Potency entry was “inactive”.
With `C=CCNC(=O)c1sc(SC)cc1-c1ccc(Cl)cc1` the figure was 1 µM (active).
To `COc1ccccc1NC(=O)[C@H](COCc1ccccc1)NC(=O)OC(C)(C)C` belongs “inactive”; to `Nn1c(Cc2cccc3ccccc23)nnc1SCC(=O)N1CC(=O)Nc2ccccc21`, “inactive”; to `CCOC(=O)N1CCN(Cc2nc3c(c(=O)n(C)c(=O)n3C)n2Cc2ccccc2)CC1`, “inactive”.
With `C=CCn1c(SCCOc2ccc(OC)cc2)nnc1C(NC(=O)c1ccc(OC)cc1)C(C)C` (stereo unspecified) the entry was “inactive”; with `CN(C)/C=C(/C(=O)c1ccc(F)cc1)S(=O)(=O)c1ccc(F)cc1`, 12.6 µM (active).
Take `CCCCn1c(=S)[nH]c2ccccc2c1=O`: the Potency entry is “inactive”.
Turning to `O=C(CCCN1C(=O)/C(=C/c2cccs2)SC1=S)Nc1ccc(O)cc1`, the Potency entry is “inactive”.
With `CC(=O)c1ccccc1NC(=O)CC1(CC(=O)O)CCCCC1` the entry was “inactive”; with `CC(C)c1ccc(N(C(=O)c2ccco2)C(C(=O)NC2CCCC2)c2cccnc2)cc1` (stereo unspecified), “inactive”; with `O=C1CC(=O)N(Cc2ccccc2)C(=O)N1CCCCCCN1C(=O)CC(=O)N(Cc2ccccc2)C1=O`, 7.08 µM (active).
To `COc1ccccc1C(=O)Nc1ccc(OCc2nnc3c4ccccc4c(C)nn23)cc1` belongs “inactive”; to `CCC(c1nnc(SCC(=O)NNC(=O)c2ccccc2)n1Cc1ccccc1)N(C)C` (stereo unspecified), “inactive”.
With `COc1ccc(C(C#N)Nc2ccccc2C)cc1` (stereo unspecified) the entry was “inactive”.
For the compound `COC(=O)c1cc(C(=O)OC)cc(N2C(=O)CC(N3CCN(c4ccccc4)CC3)C2=O)c1` (stereo unspecified), the Potency entry is “inactive”.
For `COc1ccc(Cn2c(=S)[nH]c3cc(C(=O)NCCCN4CCOCC4)ccc3c2=O)cc1`, the Potency result is “inactive”.
As to `O=C(O)CCCN1C(=O)C2C3c4ccccc4C(c4ccccc43)[C@@H]2C1=O` (stereo partly specified), the Potency result is “inactive”.
With `Cc1nn(Cc2ccc(Cl)c(Cl)c2)c(C)c1NC(=O)c1cc(C2CC2)on1`, the Potency is 10 µM (active).
For the compound `CCc1ccccc1NC(=O)CSc1nnc([C@@H](NC(=O)OC(C)(C)C)C(C)CC)o1` (stereo partly specified), the Potency result was “inactive”.
`O=C(CN1C(=O)/C(=C\c2ccc(C(F)(F)F)cc2)Sc2ccccc21)NCc1ccco1`: the Potency is 10 µM (active).
With `COc1ccc(N(CC(=O)Nc2cccc3ccccc23)S(C)(=O)=O)c(OC)c1` the entry was “inactive”.
With `Cc1cc2ccccc2n1CCC(=O)O`, the Potency result is “inactive”.
As to `CN(CC(=O)NCC(c1ccccc1)N1CCCC1)S(=O)(=O)c1ccc(Cl)cc1` (stereo unspecified), the Potency result was “inactive”.
With `O=C(N/N=C/c1cc(Cl)cc([N+](=O)[O-])c1O)C(O)(c1ccccc1)c1ccccc1` the figure was 10 µM (active); with `COc1cc(Cl)c(S(=O)(=O)N2CCN(Cc3ccc4c(c3)OCO4)CC2)cc1Cl`, “inactive”.
With `COc1cccc(-c2coc3cc4oc(=O)c(CC(=O)O)c(C)c4cc23)c1` the entry was “inactive”.
To `CC(C)N(C(=O)CSc1nnc(NC2CC2)s1)c1ccccc1` belongs “inactive”.
For `O=C1/C(=C\c2ccccc2Cl)SC(=S)N1CCC(=O)N1CCCc2ccccc21`, the Potency entry is “inactive”.
With `COc1ccc(S(=O)(=O)NC(CC(=O)NCc2ccccc2OC)c2ccco2)cc1` (stereo unspecified), the Potency is 0.316 µM (active).
Turning to `CN(C)/N=C/c1cc(Cl)cc([N+](=O)[O-])c1O`, the Potency result was “inactive”.
With `Cn1c(Cc2csc(N)n2)nnc1SC/C=C/c1ccccc1` the entry was “inactive”.
With `O=C(COC(=O)c1ccc(NS(=O)(=O)c2cccs2)cc1O)Nc1ccc(F)cc1` the figure was 14.1 µM (active); with `COc1cccc(OC)c1C(=O)Nc1c(C(=O)N2CCN(c3ccccn3)CC2)oc2ccccc12`, “inactive”.
As to `O=C(COC(=O)c1ccc(O)cc1O)NNC(=O)c1cccs1`, the Potency entry was “inactive”.
With `O=C(CN1C(=O)/C(=C/c2ccccc2F)Sc2ccccc21)NCc1cccnc1` the entry was “inactive”; with `O=C(NC1CCCCC1)c1cc(C2CC2)on1`, “inactive”.
On to `O=C(CC(NS(=O)(=O)c1ccc(Cl)cc1)c1ccco1)NC1CCCC1` (stereo unspecified), for which the Potency entry was “inactive”.
With `CCc1ccc(NC(=O)COC(=O)c2cccs2)cc1` the entry was “inactive”; with `CC(C)c1ccc(Nc2nnc(SCC(=O)c3nnc(-c4ccccc4)o3)s2)cc1`, 25.1 µM (active); with `COc1cccc(NC(=S)N(CCc2c(C)[nH]c3ccccc23)Cc2ccco2)c1`, “inactive”.
With `COc1ccc(CCN2C(=O)N(c3ccc(OC)cc3)C(=O)C2CC(=O)Nc2ccc(OC)cc2)cc1` (stereo unspecified), the Potency entry is “inactive”.
To `CC1CN(Cc2nc3c(c(=O)n(C)c(=O)n3C)n2Cc2cccc(Cl)c2)CC(C)O1` (stereo unspecified) belongs 44.7 µM (active).
Regarding `COc1cccc(NC(=O)COc2cccnc2[N+](=O)[O-])c1`, the Potency entry was “inactive”.
Consider `CCOc1ccc(-n2cnc3c(=O)[nH]c(N)nc32)cc1`, for which the Potency result is “inactive”.
To `O=C(CN1C(=O)/C(=C\c2ccccc2F)SC1=S)Nc1nc2ccccc2s1` belongs “inactive”; to `COc1cccc(NC(=O)CCc2nnc3ccc(N4CCC(C)CC4)nn23)c1`, “inactive”.
For the compound `O=c1c2ccccc2[nH]c(=S)n1CCN1CCC(=C(c2ccc(F)cc2)c2ccc(F)cc2)CC1`, the Potency is 3.16 µM (active).
To `Cc1ccc(OCC(=O)NC(C)c2ccccc2)c([N+](=O)[O-])n1` (stereo unspecified) belongs “inactive”; to `CCN1CCN(CC(=O)c2cc(OC)c(OC)c(OC)c2)CC1`, “inactive”.
With `CN(C)/C=C(/C(=O)c1ccccc1)S(=O)(=O)c1ccc(Cl)cc1` the entry was “inactive”; with `Cc1[nH]c2ccccc2c1CCN(Cc1cccs1)C(=S)NC(C)(C)C`, “inactive”.
For the compound `COc1ccc(CC2c3cc(OC)c(OC)cc3CC[N+]2(C)CCC(=O)OCCCCCOC(=O)CC[N+]2(C)CCc3cc(OC)c(OC)cc3C2Cc2ccc(OC)c(OC)c2)cc1OC` (stereo unspecified), the Potency result is “inactive”.
As for `COc1ccccc1NC(=O)COc1ccc(C(=O)OCC(=O)N(C(C)C)C(C)C)cc1OC`, the Potency entry is “inactive”.
As for `CN1CCN(Cc2nc3c(c(=O)n(C)c(=O)n3C)n2Cc2cccc3ccccc23)CC1`, the Potency result was “inactive”.
With `O=[N+]([O-])c1cc(Cl)cc(/C=N/NC(=S)Nc2cc(S(=O)(=O)N3CCOCC3)ccc2Cl)c1O` the entry was “inactive”; with `OCCNCCOc1ccc(Cl)c(Cl)c1`, “inactive”; with `Cc1ccc(NC(=O)CCNC(=O)c2ccc([N+](=O)[O-])cc2)cc1S(=O)(=O)N1CCOCC1`, “inactive”.
To `C=CCn1c(C2CC(=O)N(c3ccc(C)cc3)C2)nc2ccccc21` (stereo unspecified) belongs “inactive”.
With `Cc1cc(C)n(-c2ccc3nncn3n2)n1` the entry was “inactive”; with `Cc1c(NC(=O)CN2C(=O)C(=O)N(Cc3ccccc3)C2=O)c(=O)n(-c2ccccc2)n1C`, “inactive”; with `Nc1cc(C(F)(F)F)ccc1N1CCOCC1`, “inactive”.
As to `COc1ccc(NS(=O)(=O)c2cc(NC(=O)CC(=O)c3ccc([N+](=O)[O-])cc3)ccc2C)cc1`, the Potency was 15.8 µM (active).
In the case of `CCCc1nc(SCC(=O)N2CCCC2)c2c(=O)n(C)c(=O)n(C)c2n1`, the Potency result was “inactive”.
In the case of `COc1ccc(/C=C2/SC(=O)N(CCCCCC(=O)Nc3ccccc3C(=O)O)C2=S)cc1`, the Potency entry was “inactive”.
With `Cc1ccccc1Nc1nnc(SCC(=O)c2cc3ccccc3o2)s1`, the Potency result was “inactive”.
To `C=CCNC(=O)c1csc(-c2ccccc2)n1` belongs “inactive”; to `C[C@@H](NC(=O)OC(C)(C)C)c1nnc(S(=O)(=O)Cc2ccccc2)o1`, 10 µM (active).
With `CCOC(=O)N1CCN(C(=O)CSc2nc(C)nc3c2c(=O)n(C)c(=O)n3C)CC1` the entry was “inactive”; with `CSc1sc(C(=O)NNC(=O)c2ccc(Cl)cc2)c2c1C=CCC2`, “inactive”; with `COc1ccccc1CNC(=O)COC(=O)CNS(=O)(=O)c1ccc(NC(C)=O)cc1`, “inactive”.
As for `C=CCNC(=O)COc1coc(CN2CCN(Cc3ccccc3)CC2)cc1=O`, the Potency entry is “inactive”.
To `COC(=O)c1ccccc1SC1CC(=O)N(c2cccc(C)c2)C1=O` (stereo unspecified) belongs 7.08 µM (active); to `CCc1ccc(Oc2nc([N+](=O)[O-])nn2C)cc1`, “inactive”; to `COc1ccccc1C1SCCN1C(=O)c1ccc([N+](=O)[O-])cc1` (stereo unspecified), “inactive”.
With `O=C(CC1CCCCC1)NCc1ccco1` the entry was “inactive”; with `O=C(CCCN1C(=O)/C(=C\c2ccccc2)SC1=S)Nc1ccccc1O`, 11.2 µM (active); with `CN(C)/C=C(/C(=O)c1ccc(Cl)cc1)S(=O)(=O)c1ccccc1`, “inactive”.
Consider `Cc1ccc2c(c1)c1ncnc(N3CCc4ccccc4C3)c1n2C`, for which the Potency entry was “inactive”.
To `S=C(NCCC1=CCCCC1)Nc1ccccc1` belongs “inactive”; to `COC(=O)C(C)NC(=O)COc1ccc2ccccc2c1` (stereo unspecified), “inactive”.
With `Cc1cccc(N2C(=O)SC(SC(=Nc3ccccc3)Nc3ccccc3)C2=O)c1` (stereo unspecified) the entry was “inactive”; with `Cc1ccc(C(C)NC(=O)Cn2nc(C)c([N+](=O)[O-])c2C)cc1` (stereo unspecified), “inactive”; with `Cc1cc2ccccc2n1CCNC(=O)COc1ccc2ccccc2c1`, 10 µM (active).
With `COc1ccc(C2N3CC(C)(C)CN23)cc1` (stereo unspecified) the entry was “inactive”.
Take `COc1ccc(OCCCC(=O)Nc2cccc(S(=O)(=O)N3CCCCCC3)c2)cc1`: the Potency result was “inactive”.
Regarding `O=C(CCCN1C(=O)/C(=C\c2ccco2)SC1=S)Nc1cccc2ccccc12`, the Potency is 11.2 µM (active).
With `CSc1ccccc1NC(=O)c1cc(C2CC2)on1` the entry was “inactive”; with `CC(OC(=O)CCCOc1ccccc1)C(=O)Nc1ccc(Cl)cn1` (stereo unspecified), “inactive”.
On to `CCOP(=O)(OCC)C(Nc1ccc([N+](=O)[O-])cc1)c1ccc(Cl)cc1` (stereo unspecified), for which the Potency result is “inactive”.
In the case of `Cc1cccc(N2C(=O)CC(SC(N)=Nc3ccccc3)C2=O)c1` (stereo unspecified), the Potency entry was “inactive”.
With `Cc1ccccc1CN1CCNC(=O)C1CC(=O)NCCC1=CCCCC1` (stereo unspecified) the entry was “inactive”; with `COc1cc(NC(=S)NNC(=O)CC(C)C)c(OC)cc1Cl`, “inactive”; with `COc1cc(CO)ccc1OCC(=O)Nc1cccc2ccccc12`, 14.1 µM (active).
To `COc1ccc(C(=O)CC(=O)C(=O)Nc2cc([N+](=O)[O-])ccc2OC)cc1` belongs “inactive”.
With `CCN=C1S/C(=C\c2cc(Br)ccc2OCC(=O)OCC)C(=O)N1CC`, the Potency result is “inactive”.
For `CC(C)N(c1ccccc1)c1ncnc(NCCC(=O)O)c1[N+](=O)[O-]`, the Potency is 0.316 µM (active).
